Measurements: PubChem BioAssay (NCATS)
Results filed as inconclusive are left out. Unless noted, calls come from the whole dose curve; as a rule, active = well fitted curve in either direction with a large enough effect (not every such curve was filed as active); inconclusive = small, poorly fitted or top-dose-only effect, or another doubt; inactive = flat fitted curve, though single readings scatter.

Experiments:
[1] = AP1 Signaling Pathway (AID 357); settings: ME-180 AP-1-bla reporter, EGF-induced, beta-lactamase ratio, 5 h; at 17.2 µM (top of the series) unless noted;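 note: ME-180 reporter cells stimulated with EGF at its EC50 level; % is set by controls: 0 for no effect and ±100 for the full control effect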
In short: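 Titration-series screen for positive or negative modulators of EC50 EGF-induced signaling in ME-180 cells carrying an AP-1-driven beta-lactamase reporter. After 5 hours at 37 degrees Celsius, CCF4 460nm/530nm emission ratio gave %Activity; AC50 values derived.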

[2] = NFAT Signaling Pathway (AID 444); settings: Jurkat NFAT-bla M1, carbachol, beta-lactamase ratio, 5 h; at 17.2 µM (top of the series) unless noted;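 note: carbachol stimulus at about its EC50 of 1 µM final; % is set by controls: 0 for no effect and ±100 for the full control effect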
In short: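 Read-out: CCF4 FRET ratio (460 nm/530 nm) after 1 h RT dye loading, used for %activity and AC50 from titration series. Cells: Jurkat NFAT-β-lactamase/M1 line, treated with compound plus 1 uM carbachol for 5 h, 37 °C.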

[3] = Stat Signaling Pathway (AID 446); settings: ME-180 SIE beta-lactamase reporter, IL-6 stimulated, 5 h; at 17.2 µM (top of the series) unless noted;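 note: ME-180 cervical cancer cells given 40 pM IL-6 alongside compound; SIE-controlled beta-lactamase reporter measured as 460/530 nm FRET emission ratio; % is set by controls: 0 for no effect and ±100 for the full control effect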
In short: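 ME-180 SIE-bla cells; overnight plating; cpd + IL-6 40 pM, 5 h, 37 C; LiveBLAzer 2.5 h RT; 460/530 nm emission ratio. Normalized to 300 pM IL-6 and 125 nM JAK inhibitor controls.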

[4] = biological target: Glucocorticoid receptor (Homo sapiens) (UniProt P04150); experiment: GR-GFP Redistribution (AID 450;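 active = compounds whose dose series gives a full or clear partial fitted curve of increased nuclear translocation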; note: potency is the fitted concentration of half-maximal effect); settings: U2OS GR-GFP nuclear translocation, laser cytometry, 2 h; series mostly up to 20.6 µM
Sequence of Glucocorticoid receptor (Homo sapiens) (P04150 whole entry, looked up): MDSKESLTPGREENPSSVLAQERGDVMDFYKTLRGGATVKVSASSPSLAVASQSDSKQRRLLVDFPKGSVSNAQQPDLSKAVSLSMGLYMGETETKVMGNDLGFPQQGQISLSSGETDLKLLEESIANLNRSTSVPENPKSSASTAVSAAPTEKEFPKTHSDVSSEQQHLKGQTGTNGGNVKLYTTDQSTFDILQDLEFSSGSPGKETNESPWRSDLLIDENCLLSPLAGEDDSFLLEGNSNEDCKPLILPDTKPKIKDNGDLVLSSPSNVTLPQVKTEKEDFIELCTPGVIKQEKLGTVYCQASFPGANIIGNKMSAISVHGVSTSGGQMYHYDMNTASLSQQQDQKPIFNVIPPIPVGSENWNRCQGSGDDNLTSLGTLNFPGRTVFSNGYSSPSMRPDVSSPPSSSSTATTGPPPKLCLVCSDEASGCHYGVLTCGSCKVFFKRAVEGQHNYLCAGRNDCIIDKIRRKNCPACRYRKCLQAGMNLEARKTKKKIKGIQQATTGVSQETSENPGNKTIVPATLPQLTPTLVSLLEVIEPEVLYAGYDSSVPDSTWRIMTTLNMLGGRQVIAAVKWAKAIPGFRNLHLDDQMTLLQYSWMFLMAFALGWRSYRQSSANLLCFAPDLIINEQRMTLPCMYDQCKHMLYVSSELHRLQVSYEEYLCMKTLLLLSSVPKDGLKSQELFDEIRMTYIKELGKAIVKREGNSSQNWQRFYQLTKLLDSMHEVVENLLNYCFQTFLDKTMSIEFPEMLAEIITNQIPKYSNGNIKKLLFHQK

CC(C)Nc1nc(NC(C)C)nc(N(C)n2cnnc2)n1
inactive: activity change, negative = inhibition [1] 9.58% | activity change, negative = inhibition [2] -6.19% | activity, negative = inhibition [3] 4.66% | Potency [4] > 20.6 µM

CC1(C(=O)CSc2nc3ccccc3[nH]2)CCC(=O)O1 (stereo not given)
inactive: activity change, negative = inhibition [1] 4.25% | activity change, negative = inhibition [2] 3.87% | activity, negative = inhibition [3] -2.98% | Potency [4] > 20.6 µM

COc1cc([C@@H]2[C@H]3CN(C)CC=C3C(C#N)=C(N)C2(C#N)C#N)cc2c1OCO2
inactive: activity change, negative = inhibition [1] -11% | activity change, negative = inhibition [2] 9.82% | activity, negative = inhibition [3] 10.9% | Potency [4] > 20.6 µM

COc1cccc(OC)c1OCCN1CCN(C(=O)c2ccco2)CC1
inactive: activity change, negative = inhibition [1] 17.1% | activity change, negative = inhibition [2] -6.56% | activity, negative = inhibition [3] 11.8% | Potency [4] > 20.6 µM

COc1cccc(Cn2c(NCc3ccco3)nc3c2c(=O)n(C)c(=O)n3C)c1
inactive: activity change, negative = inhibition [1] -11% | activity change, negative = inhibition [2] -5% | activity, negative = inhibition [3] -24.4% | Potency [4] > 20.6 µM

COc1cccc(C(=O)NCC(=O)n2nc(C)cc2C)c1
inactive: activity change, negative = inhibition [1] 23.4% | activity change, negative = inhibition [2] -4.99% | activity, negative = inhibition [3] 16.7% | Potency [4] > 20.6 µM

CCCCCOc1ccccc1C(=O)NCC(=O)O
inactive: activity change, negative = inhibition [1] 1.59% | activity change, negative = inhibition [2] 0.449% | activity, negative = inhibition [3] 9.43% | Potency [4] > 20.6 µM

CN(C)c1oc(-c2cccs2)nc1C#N
inactive: activity change, negative = inhibition [1] -7.44% | activity change, negative = inhibition [2] 8.47% | activity, negative = inhibition [3] 10.4% | Potency [4] > 20.6 µM

CN1CCC2(CC1)C1CN(C)CC=C1C(C#N)=C(N)C2(C#N)C#N (stereo not given)
inactive: activity change, negative = inhibition [1] 6.27% | activity change, negative = inhibition [2] 13.7% | activity, negative = inhibition [3] 12.8% | Potency [4] > 20.6 µM

CCOc1ccc(C2/C(=C(/O)c3ccc(F)cc3)C(=O)C(=O)N2CCCN(C)C)cc1 (stereo not given)
inactive: activity change, negative = inhibition [1] 10.1% | activity change, negative = inhibition [2] 5.42% | activity, negative = inhibition [3] 6.85% | Potency [4] > 20.6 µM

Cn1c(=O)n(C)c2cc(C(=O)c3ccccc3)ccc21
inactive: activity change, negative = inhibition [1] 17.6% | activity change, negative = inhibition [2] -28.2% | activity, negative = inhibition [3] -6.62% | Potency [4] > 20.6 µM

COC(=O)CSc1nc(N)nc(C)c1Br
inactive: activity change, negative = inhibition [1] 5.47% | activity change, negative = inhibition [2] 1.04% | activity, negative = inhibition [3] 2.44% | Potency [4] > 20.6 µM

CCOC(=O)Cc1[nH]nc2c1C(c1cc(OC)ccc1OC)C(C#N)=C(N)O2 (stereo not given)
inactive: activity change, negative = inhibition [1] -11.5% | activity change, negative = inhibition [2] -0.329% | activity, negative = inhibition [3] -9.93% | Potency [4] > 20.6 µM

CCOC(=O)CC(=O)CSc1nc2c(cc1C#N)CCCCCC2
inactive: activity change, negative = inhibition [1] -15.8% | activity change, negative = inhibition [2] 2.93% | activity, negative = inhibition [3] -11.8% | Potency [4] > 20.6 µM

O=C(COc1ccc(Cl)cc1)Nc1ccccc1CO
inactive: activity change, negative = inhibition [1] 6.8% | activity change, negative = inhibition [2] 6.35% | activity, negative = inhibition [3] 0.225% | Potency [4] > 20.6 µM

Cn1c(=O)[nH]c(=O)c2c1nc(N(CCO)Cc1ccccc1)n2Cc1ccccc1Cl
inactive: activity change, negative = inhibition [1] -1.99% | activity change, negative = inhibition [2] -6.08% | activity, negative = inhibition [3] -4.12% | Potency [4] > 20.6 µM

COc1ccc2c(c1)C1(C)CC(C)(C)N2C(=O)N1c1ccccc1 (stereo not given)
inactive: activity change, negative = inhibition [1] -24.6% | activity change, negative = inhibition [2] 24.8% | activity, negative = inhibition [3] -17.2% | Potency [4] > 20.6 µM

CCN(CC)CCN1C(=O)c2ccccc2NC1c1cc(OC)c(OC)c(OC)c1 (stereo not given)
inactive: activity change, negative = inhibition [1] 8.96% | activity change, negative = inhibition [2] 5.73% | activity, negative = inhibition [3] 10.5% | Potency [4] > 20.6 µM

O=c1[nH]c2sc3c(c2c(=O)n1Cc1ccccc1)CCC3
inactive: activity change, negative = inhibition [1] -27.5% | activity change, negative = inhibition [2] 16.2% | activity, negative = inhibition [3] -5.31% | Potency [4] > 20.6 µM

Cc1cc(OCCN2CCOCC2)nc2ccccc12
inactive: activity change, negative = inhibition [1] -9.97% | activity change, negative = inhibition [2] 23.5% | activity, negative = inhibition [3] 1.79% | Potency [4] > 20.6 µM

CCC(NC(=O)Nn1cnnc1)(C(F)(F)F)C(F)(F)F
inactive: activity change, negative = inhibition [1] 21.2% | activity change, negative = inhibition [2] -0.332% | activity, negative = inhibition [3] 5.97% | Potency [4] > 20.6 µM

CCN(CC)CCCN1C(=O)C(=O)/C(=C(/O)c2ccc3c(c2)CC(C)O3)C1c1cccnc1 (stereo not given)
inactive: activity change, negative = inhibition [1] 4.22% | activity change, negative = inhibition [2] 11.9% | activity, negative = inhibition [3] 9.37% | Potency [4] > 20.6 µM

CCOC(=O)C1=C(C)NC(=O)NC1c1ccc2c(c1)OCO2 (stereo not given)
inactive: activity change, negative = inhibition [1] -4.59% | activity change, negative = inhibition [2] -26.9% | activity, negative = inhibition [3] -3.46% | Potency [4] > 20.6 µM

CCOc1nc(-c2ccncc2)nc2ccccc12
inactive: activity change, negative = inhibition [1] -12% | activity change, negative = inhibition [2] 2.73% | activity, negative = inhibition [3] -6.2% | Potency [4] > 20.6 µM

Cc1cc(=O)oc(C)c1C(=O)NCCc1ccccc1
inactive: activity change, negative = inhibition [1] 8.18% | activity change, negative = inhibition [2] -8.25% | activity, negative = inhibition [3] 14.6% | Potency [4] > 20.6 µM
